Results on 105 compounds are retold here after PubChem BioAssay AID1626 (SRMLSC, 2009).

Each structure is given as a SMILES string. Screen size: about 220,000 compounds; about 2,000 (0.91%) were called active. Another 2% or so got no clear call; they are omitted. These entries were drawn from the full list. Potency and affinity values are given separately. A number with no mark means an inactive call. Cut-off read from the data, not from the text of the source: inconclusive = inhibition above about 80% without an active follow-up result; inactive = below that; test concentration not stated here.

The nature of the experiment: M. tuberculosis H37Rv growth inhibitors, H37Rv strain (AID 1626).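 Note: bacteria incubated seven days before Alamar blue readout; 0% = bacteria only wells and 100% = bacteria with antibiotic wells.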 As to conditions: active compounds read high, concentration not given here.
For `Cc1cc(Cl)ccc1NC(=O)C1CCCN1C(=O)c1cccs1` (stereo not given), the inhibition was 0.31%.
For the compound `CCN(CC)CCn1c(SCC(=O)NCc2ccccc2)nc2c(sc3ccccc32)c1=O`, the inhibition was 3.01%.
For the compound `COc1ccc(Nc2c3c(nc4ccccc24)CCCC3)cc1OC`, the inhibition is 8.23%.
As for `O=C(CSc1nnc(NC(=O)c2ccccc2C(=O)O)s1)Nc1ccccc1Cl`, the inhibition is -9.06%.
`CCOc1cc(/C=C/c2cc(C(F)(F)F)[nH]c(=O)n2)ccc1O`: the inhibition was 2.01%.
Consider `COc1cc(C(=O)N/N=c2/sc3ccccc3n2C)cc(OC)c1OC`, for which the inhibition was -5.9%.
For `COc1ccccc1NC(=O)c1cc2ccccc2nc1C`, the inhibition is 2.95%.
`O=C(COc1ccc2c(-c3ccccc3)cc(=O)oc2c1)NCc1cccs1`: the inhibition is 1.19%.
Then `CCCc1cc(=O)oc2cc(OCC(=O)NCc3cccs3)ccc12`, with 7.98%.
Take `COc1ccc(Cn2ccnc2CO)cc1[N+](=O)[O-]`: the inhibition was -1.53%.
Consider `O=C(NC(=S)Nc1ccccc1)c1cc(-c2ccccc2)nc2ccccc12`, for which the inhibition was -4.77%.
Turning to `O=C(O)c1cc(-c2ccccc2)nc2ccccc12`, the inhibition is -5.49%.
As for `COc1ccc(-c2cc(C(=O)Nc3ccc(O)cc3)c3ccccc3n2)cc1OC`, the inhibition is 14.5%.
As for `COc1ccc(-c2cc(C(=O)Nc3nc4c(C)cccc4s3)c3ccccc3n2)cc1OC`, the inhibition was 12.1%.
As for `O=C(Nc1nc2ccccc2s1)c1cc(-c2ccco2)nc2ccccc12`, the figure is 13.9%; as for `COc1cccc(-c2cc(C(=O)Nn3cnnc3)c3ccccc3n2)c1`, 2.95%; as for `O=C(C[n+]1ccccc1)Nc1c(Cl)cc(Cl)cc1Cl`, -1.93%.
Regarding `Cn1cnnc1SCC(=O)Nc1nc(-c2ccccc2)cs1`, the inhibition was -4.7%.
For `COc1ccc(NC(=O)CSc2nc3c([nH]c4ccccc43)c(=O)n2C)cc1`, the inhibition is 7.61%.
Consider `Cc1ccc(OCC(=O)c2cc(C)n(CC(F)(F)F)c2C)c([N+](=O)[O-])n1`, for which the inhibition was -2.91%.
For the compound `N/C(CS(=O)(=O)c1ccccn1)=N\OC(=O)c1ccc(Cl)cc1`, the inhibition was -1.94%.
In the case of `Cn1ncc(N)c1C(=O)Nc1cccc(C(F)(F)F)c1`, the inhibition was 4.36%.
Take `O=C(c1cccc(Cl)c1)N1CCC(=O)N(C(COCc2ccccc2)Cc2ccccc2)CC1` (stereo not given): the inhibition is -0.16%.
`CCOC(=O)c1sc2nc3c(SCC(=O)O)cc(C(=O)c4cc(F)ccc4O)cn3c(=O)c2c1C`: the inhibition was -5.14%.
As for `Cc1cc(Oc2ccc(Cl)cc2)nc(-c2ccccc2O)n1`, the figure is 20.4%.
Take `CSc1nc(Oc2ccc(F)cc2)c2ccccc2n1`: the inhibition was 8.64%.
Turning to `Cc1ccc(Oc2nc(C(F)(F)F)nc3ccccc23)cc1`, the inhibition is 9.79%.
Turning to `CC(=O)Nc1ccc(Oc2nc(-c3ccccn3)nc3ccccc23)cc1`, the inhibition was -12.6%.
Then `C/C(=N\Nc1nc(-c2ccccn2)nc2ccccc12)c1ccc(F)cc1`, with 67.4%; and `COc1ccc(Oc2nc(-c3ccncc3)nc3ccccc23)cc1`, with 3.37%; and `FC(F)(F)c1cc(Oc2ccc(Cl)cc2)nc(-c2ccccn2)n1`, with 11.7%.
Take `CC(=O)Nc1cccc(Oc2nc(-c3ccccn3)nc3ccccc23)c1`: the inhibition was 3.26%.
On to `COc1cc(C(=O)c2nccc3cc(OC)c(OC)cc23)c([N+](=O)[O-])cc1OC`, for which the inhibition is 1.27%.
On to `COc1ccc(Nc2nnc(SCC(=O)/C=C3/N(C)c4ccccc4C3(C)C)s2)cc1`, for which the inhibition is 10.8%.
Then `CCSc1nnc(-c2ccc(C)cc2)c2ccccc12`, with 18.7%.
For `Cc1onc(-c2ccccc2)c1C(=O)N/N=C/c1cc(Br)c(Br)o1`, the inhibition was -1.13%.
On to `COc1ccc2nc(SCC(=O)NCCc3ccccc3)[nH]c2c1`, for which the inhibition was 0.98%.
As for `O=c1[nH]c(SCc2nc3ccccc3n2Cc2ccccc2)nc2ccccc12`, the inhibition was 5.31%.
Turning to `Fc1ccc(CSc2nncn2NCc2ccccc2)cc1`, the inhibition is -8.84%.
For the compound `O=C(Nc1cccc(NC(=O)c2cccs2)c1)c1ccc2c(c1)OCCO2`, the inhibition is 4%.
Consider `O=C(NNC1=NCCC1)c1cccc(S(=O)(=O)N2CCCC2)c1`, for which the inhibition is -1.54%.
Regarding `Cc1cccc(N=Cc2c(O)cc(C)oc2=O)c1`, the inhibition is 2.51%.
With `Nc1ccc(Oc2cccc(Oc3ccc(N)cc3)c2)cc1`, the inhibition was 0.76%.
As for `Cc1cc(C)cc(Oc2ccc(N)cc2)c1`, the inhibition is -4.94%.
Regarding `Brc1ccc2ncc(Br)cc2c1`, the inhibition is 9.05%.
For the compound `Nc1ccc(Br)cc1C(=O)O`, the inhibition was -3.82%.
As for `CCOC(=O)N1CCN(S(=O)(=O)c2ccc3c(c2)CCN3C(=O)CC)CC1`, the inhibition was -14.9%.
With `CCc1ccccc1NC(=O)c1ccc(Cn2cc([N+](=O)[O-])cn2)cc1`, the inhibition was 2.06%.
Consider `CC(C)Cc1nnc(NS(=O)(=O)Cc2ccccc2)s1`, for which the inhibition is 3.7%.
For the compound `COc1ccc(CN(C)C(=O)CCl)cc1`, the inhibition was 17.4%.
For the compound `CN(Cc1ccc(Cl)cc1)C(=O)CCl`, the inhibition was 63%.
Take `CCOC(=O)c1ccc(-n2c(CN3CCN(CC)CC3)nc3ccc([N+](=O)[O-])cc3c2=O)cc1`: the inhibition was 64.1%.
On to `CCOC(=O)c1ccc(-n2c(CN3CCOCC3)nc3ccc([N+](=O)[O-])cc3c2=O)cc1`, for which the inhibition is 69.4%.
For the compound `CC(C)Sc1nnc([C@@H](N)Cc2ccccc2)o1`, the inhibition is -1.26%.
For `Cc1ccc(-c2nn(-c3cccc(F)c3)cc2CNCCc2ccncc2)o1`, the inhibition is 8.28%.
Take `Cc1ccc(-c2nn(-c3cccc(F)c3)cc2CNCc2cccnc2)o1`: the inhibition is 12.8%.
As for `C=CCNC(=O)c1onc(CSc2cc(C)cc(C)c2)c1C(=O)NCC=C`, the figure is 4.46%; as for `O=c1c2cn[nH]c2[nH]c(=S)n1-c1cccc2ccccc12`, 8.18%; as for `COc1ccccc1OCC#CCN1CCCCCC1`, 4.4%.
In the case of `Cc1ccc(NC2=NCC(Cc3ccc(Br)cc3)S2)cc1` (stereo not given), the inhibition was 44.8%.
Turning to `COc1ccc(NC2=NCC(C)S2)cc1` (stereo not given), the inhibition is 5.03%.
Take `CC1=C(C#N)C(NC(=O)C(C)(C)C)(C(F)(F)F)C(=O)N1` (stereo not given): the inhibition is -1.62%.
As for `CCOC(=O)CN(Cc1sccc1C)C(=O)Nc1ccc(OCC)cc1`, the figure is 3.69%; as for `CSc1ccc(/C=C(/Sc2nnc(-c3ccccc3)o2)C(=O)O)cc1`, -6.84%.
For the compound `CCOC(=O)c1cccc(NC(=O)/C=C/c2ccc([N+](=O)[O-])cc2)c1`, the inhibition was 22.2%.
`CCCCCC/C(=N/O)c1ccccn1`: the inhibition is -3.95%.
In the case of `CCCCCC(=O)N/N=C(\C)c1ccccn1`, the inhibition is 1.4%.
For the compound `COc1ccc(Cl)cc1-c1n[nH]c(=S)n1C1CCCCC1`, the inhibition was 0.84%.
Turning to `CC(=O)c1cccc(CN2CCC(CO)(CCCc3ccccc3)CC2)c1`, the inhibition was 3.9%.
With `Cc1ccccc1-c1ncc(CN2CCC(CO)(CCCc3ccccc3)CC2)cn1`, the inhibition is 69.6%.
In the case of `N#C/C(=C(/O)c1cccs1)c1nnc2n1CCCCC2`, the inhibition is -5.04%.
`Cc1ccc(S(=O)(=O)N2CCCC(C(=O)N(Cc3cccs3)C3CC3)C2)cc1` (stereo not given): the inhibition was -4.95%.
`CSCCC(NC(=O)c1ccc(C(C)(C)C)cc1)C(=O)O` (stereo not given): the inhibition is 0.53%.
As for `O=C(COc1ccc(OCc2ccccc2)cc1)NN=C1CCCC1`, the figure is 7.98%; as for `Nc1ccc(O)c2c1C(=O)c1ccccc1C2=O`, 0.25%; as for `COc1ccc(OC)c2c1C(=O)c1ccccc1C2=O`, 6.76%.
In the case of `Clc1ccc(Nc2ncn[nH]2)cc1`, the inhibition is 77.2%.
As to `Clc1cc(Cl)cc(Nc2ncn[nH]2)c1`, the inhibition was 5.96%.
`CCCOc1ccc2c(C)c(CC(=O)OC)c(=O)oc2c1`: the inhibition is -2.3%.
Regarding `Cc1ccc(SCC(=O)NC(=O)NC(C)C)c(C)c1`, the inhibition was 11.6%.
Consider `O=C(Nc1nnc(C2CC2)s1)c1cc(-c2ccccc2)nn1-c1ccccc1`, for which the inhibition was 43.6%.
As for `COc1ccc(NC(=S)N(Cc2ccc(Cl)cc2)Cc2ccc(C(=O)O)cc2)cc1Cl`, the figure is 61%.
As for `CC1=CC(C)(C)Nc2ccc(OC(=O)c3cccnc3)cc21`, the inhibition is -2%.
Regarding `CC1=CC(C)(C)Nc2ccc(OC(=O)CN3C(=O)c4ccccc4C3=O)cc21`, the inhibition is -11.5%.
`CC1CC(C)(C)NCc2ccccc21` (stereo not given): the inhibition is -9.91%.
Regarding `CC1CC(C)(C)NC(C)c2ccccc21` (stereo not given), the inhibition was -2.84%.
For `O=C(Oc1ccc2ccccc2c1)c1ccco1`, the inhibition was 53.4%.
As for `COC(=O)c1ccc(OC(=O)c2ccco2)cc1`, the inhibition is -4.94%.
Take `NS(=O)(=O)c1ccc(NC(=O)c2c(Cl)cccc2Cl)cc1`: the inhibition is 2.71%.
As to `O=C1CC(c2cccc(F)c2)c2c(c3ccccc3[nH]c2=O)O1` (stereo not given), the inhibition is 1.98%.
In the case of `Cc1ccccc1-n1c(C)nc2ccccc2c1=O`, the inhibition is 2.88%.
For `O=c1c2ccccc2nc(-c2ccccc2)n1-c1ccccc1`, the inhibition was 2.18%.
`CC(Nc1ccc(Cl)cc1)c1cc(Cl)ccc1O` (stereo not given): the inhibition is -8.64%.
As for `Cc1ccc(NC(C)c2cc(Cl)ccc2O)cc1` (stereo not given), the inhibition is -1.72%.
As for `CSc1nc(N(C)NC(=O)c2ccc(F)cc2)c2ccccc2n1`, the figure is -5.17%; as for `CSc1nc(N(C)NC(=O)c2ccccc2)c2ccccc2n1`, -4.21%.
Take `O=C(NCc1ccccc1)[C@]1(C(F)(F)F)C[C@H](CCc2ccccc2)CCCO1`: the inhibition was -10.1%.
Take `Nc1nn(-c2cccc(F)n2)cc1-c1ccccc1`: the inhibition was -5.22%.
For the compound `O=C(COc1ccc(Cl)cc1)Nc1ccccc1N1CCOCC1`, the inhibition was -1.58%.
Then `CCCCNC(=O)COC(=O)c1ccc(Cl)c(S(N)(=O)=O)c1`, with -0.33%.
For `CCCNC(=O)COC(=O)c1cc(SC)ccc1Cl`, the inhibition was 7.67%.
For the compound `CNC(=O)COC(=O)c1cc(F)c(F)cc1Cl`, the inhibition was 4.23%.
As for `CC(C)NC(=O)COC(=O)c1cc(Br)ccc1Cl`, the figure is 4%; as for `CCCCNC(=O)COC(=O)c1ccc(F)cc1Cl`, 10.1%; as for `CC(C)(C)NC(=O)COC(=O)c1cc(F)c(F)cc1Cl`, 38.6%.

As a reminder, the inhibition is the drop in the measured response relative to a control, in per cent.
